# Compounds without any hit were thinned out: in the full panel of roughly 79,000, 15% have a hit. A number with no mark means an inactive call. Activity calls are given as the source filed them. Rule as the data show it: active = growth inhibition above about 70%; inactive = the rest.
# Legend:
# [1] = NCI Yeast Anticancer Drug Screen. Data for the mec2-1 strain (AID 157); settings: S. cerevisiae mec2-1 strain, stronger effect = higher value
# Outline: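 Test agents were screened against the mec2-1 yeast strain, with defined DNA repair or cell cycle alteration. Growth was scored as inhibition against vehicle-only controls.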
# [2] = NCI Yeast Anticancer Drug Screen. Data for the rad14 strain (AID 159);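 also: 0% = growth of vehicle-treated control cultures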; settings: S. cerevisiae rad14 strain growth inhibition, stronger effect = higher value
# Outline: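 Inhibition of growth is reported for a repair-deficient yeast mutant following compound treatment, calculated relative to cultures that received vehicle.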
# [3] = NCI Yeast Anticancer Drug Screen. Data for the sgs1 mgt1 strain (AID 161);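 also: 0% = growth of cultures given vehicle only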; settings: S. cerevisiae sgs1 mgt1 strain, stronger effect = higher value
# Outline: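 Genetically altered yeast, compound exposure, growth inhibition relative to vehicle.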
# [4] = NCI Yeast Anticancer Drug Screen. Data for the CLN2oe strain (AID 163);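 also: 0% = growth of vehicle-only control cultures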; settings: S. cerevisiae CLN2oe strain, stronger effect = higher value
# Outline: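 Here, growth inhibition in a cell-cycle-altered yeast strain after compound exposure was quantified against vehicle control growth.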
# [5] = NCI Yeast Anticancer Drug Screen. Data for the cln2 rad14 strain (AID 165);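 also: 0% = growth equal to vehicle treated cultures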; settings: S. cerevisiae cln2 rad14 strain, stronger effect = higher value
# Outline: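 Growth of compound-exposed yeast (cln2 rad14 genotype) measured and expressed as inhibition relative to vehicle.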
# [6] = NCI Yeast Anticancer Drug Screen. Data for the bub3 strain (AID 167); settings: S. cerevisiae bub3 mutant strain, stronger effect = higher value
# Outline: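 Mutant yeast screening strain plus compound; vehicle-treated cultures serve as the 0% inhibition reference.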
# [7] = NCI Yeast Anticancer Drug Screen. Data for the wt2 strain (AID 169); settings: S. cerevisiae wt2 strain growth inhibition, stronger effect = higher value
# Outline: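 Genetically defined yeast strains from a DNA-repair/cell-cycle panel were used. Compound-exposed yeast growth was measured, and the inhibition was calculated relative to vehicle treatment.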
# [8] = NCI Yeast Anticancer Drug Screen. Data for the mlh1 strain (AID 171);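 also: 0% = growth of vehicle-treated control cultures of the same strain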; settings: S. cerevisiae mlh1 strain growth inhibition, stronger effect = higher value
# Outline: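 Here the genetically defined yeast mutant is grown with each compound, and the extent to which its growth falls below that of vehicle-exposed cells is reported.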
# [9] = NCI Yeast Anticancer Drug Screen. Data for the sgs1 strain (AID 173);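 also: 0% = growth of vehicle-only control cultures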; settings: S. cerevisiae sgs1 mutant, stronger effect = higher value
# Outline: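 Relative growth inhibition, referenced to vehicle, was determined in a yeast strain with a defined alteration affecting DNA damage repair or cell cycle control after compound exposure.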
# [10] = NCI Yeast Anticancer Drug Screen. Data for the mlh1 rad18 strain (AID 175); settings: S. cerevisiae mlh1 rad18 strain growth inhibition, stronger effect = higher value
# Outline: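 In this whole-cell yeast screen, a strain with altered DNA damage repair is challenged with compound, and its growth is measured against matched vehicle-treated controls.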
# [11] = NCI Yeast Anticancer Drug Screen. Data for the rad18 strain (AID 177); settings: S. cerevisiae rad18 mutant growth inhibition, stronger effect = higher value
# Outline: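 Screen uses a yeast strain with a defined lesion in DNA damage repair; compound effect is read as loss of growth compared to untreated vehicle cultures.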
# [12] = NCI Yeast Anticancer Drug Screen. Data for the rad52 strain (AID 147);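 also: 0% = growth of vehicle-treated control cultures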; settings: S. cerevisiae rad52 mutant growth inhibition, stronger effect = higher value
# Outline: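 Measured: yeast growth inhibition. System: strain with a defined DNA damage repair alteration. Reference: vehicle-treated control cultures.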
# [13] = NCI Yeast Anticancer Drug Screen. Data for the rad50EPP+ strain (AID 151);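 also: 0% = growth of vehicle-treated control cultures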; settings: S. cerevisiae rad50 mutant strain, stronger effect = higher value
# Outline: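 One strain with a rad50 alteration (rad50EPP+) was compound-treated, its growth then compared to that of vehicle controls.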
# [14] = NCI Yeast Anticancer Drug Screen. Data for the mgt1 strain (AID 153); settings: S. cerevisiae mgt1 mutant growth inhibition, stronger effect = higher value
# Outline: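 After exposure of the mgt1 yeast mutant to compound, growth was measured and reported as inhibition compared with vehicle controls.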
# [15] = NCI Yeast Anticancer Drug Screen. Data for the rad50 strain (AID 155);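 also: 0% = growth of vehicle-only cultures of the same strain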; settings: S. cerevisiae rad50 strain growth inhibition, stronger effect = higher value
# Outline: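 Vehicle-treated cultures provide the reference for the growth inhibition reported for compound-exposed, repair-deficient yeast.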
# [16] = at 5.0 µM (retest, dose inferred, filed as 0.5)
# [17] = at 50.0 µM (retest, dose inferred, filed as 5.0)
compound,measurement,setting,value
CC(CN(C)C)C(=O)/C=C/c1ccc(Cl)c(Cl)c1 (stereo unspecified),growth inhibition,[1]; at 100.0 µM,97% (active)
same,growth inhibition,[2]; at 1.2 µM,6%
same,growth inhibition,[2]; at 3.7 µM,9%
same,growth inhibition,[2]; at 11.0 µM,22%
same,growth inhibition,[2]; at 33.0 µM,50%
same,growth inhibition,[2]; at 100.0 µM,96% (active)
same,growth inhibition,[3]; [16],-4%
same,growth inhibition,[3]; [17],8%
same,growth inhibition,[3]; at 50.0 µM,99.6% (active)
same,growth inhibition,[4]; at 1.2 µM,3%
same,growth inhibition,[4]; at 3.7 µM,5%
same,growth inhibition,[4]; at 11.0 µM,10%
same,growth inhibition,[4]; at 33.0 µM,29%
same,growth inhibition,[4]; at 100.0 µM,74% (active)
same,growth inhibition,[5]; [16],-3%
same,growth inhibition,[5]; [17],-7%
same,growth inhibition,[5]; at 50.0 µM,97% (active)
same,growth inhibition,[6]; at 1.2 µM,3%
same,growth inhibition,[6]; at 3.7 µM,5%
same,growth inhibition,[6]; [16],-16%
same,growth inhibition,[6]; at 11.0 µM,16%
same,growth inhibition,[6]; at 33.0 µM,69%
same,growth inhibition,[6]; [17],82% (active)
same,growth inhibition,[6]; at 50.0 µM,99.2% (active)
same,growth inhibition,[6]; at 100.0 µM,97% (active)
same,growth inhibition,[7]; at 1.2 µM,2%
same,growth inhibition,[7]; at 3.7 µM,6%
same,growth inhibition,[7]; at 11.0 µM,14%
same,growth inhibition,[7]; at 33.0 µM,70% (active)
same,growth inhibition,[7]; at 100.0 µM,98% (active)
same,growth inhibition,[8]; at 1.2 µM,4%
same,growth inhibition,[8]; at 3.7 µM,6%
same,growth inhibition,[8]; at 11.0 µM,15%
same,growth inhibition,[8]; at 33.0 µM,74% (active)
same,growth inhibition,[8]; at 100.0 µM,98% (active)
same,growth inhibition,[9]; at 1.2 µM,4%
same,growth inhibition,[9]; at 3.7 µM,9%
same,growth inhibition,[9]; at 11.0 µM,25%
same,growth inhibition,[9]; at 33.0 µM,84% (active)
same,growth inhibition,[9]; at 100.0 µM,98% (active)
same,growth inhibition,[10]; [16],-7%
same,growth inhibition,[10]; [17],-21%
same,growth inhibition,[10]; at 50.0 µM,99.2% (active)
same,growth inhibition,[11]; at 1.2 µM,5%
same,growth inhibition,[11]; at 3.7 µM,15%
same,growth inhibition,[11]; at 11.0 µM,40%
same,growth inhibition,[11]; at 33.0 µM,84% (active)
same,growth inhibition,[11]; at 100.0 µM,97% (active)
NCCCSc1ccccc1,growth inhibition,[12]; at 1.2 µM,-2%
same,growth inhibition,[12]; at 3.7 µM,-2%
same,growth inhibition,[12]; at 11.0 µM,-4%
same,growth inhibition,[12]; at 33.0 µM,-4%
same,growth inhibition,[12]; at 100.0 µM,-2%
same,growth inhibition,[13]; at 1.2 µM,-3%
same,growth inhibition,[13]; at 3.7 µM,-1%
same,growth inhibition,[13]; at 11.0 µM,-4%
same,growth inhibition,[13]; at 33.0 µM,-8%
same,growth inhibition,[13]; at 100.0 µM,-6%
same,growth inhibition,[14]; at 1.2 µM,-3%
same,growth inhibition,[14]; at 3.7 µM,-4%
same,growth inhibition,[14]; at 11.0 µM,-4%
same,growth inhibition,[14]; at 33.0 µM,13%
same,growth inhibition,[14]; at 100.0 µM,-1%
same,growth inhibition,[15]; at 1.2 µM,-3%
same,growth inhibition,[15]; at 3.7 µM,-2%
same,growth inhibition,[15]; [16],2%
same,growth inhibition,[15]; at 11.0 µM,-2%
same,growth inhibition,[15]; at 33.0 µM,-3%
same,growth inhibition,[15]; [17],-19%
same,growth inhibition,[15]; at 50.0 µM,-25.2%
same,growth inhibition,[15]; at 100.0 µM,-2%
same,growth inhibition,[1]; at 1.2 µM,-1%
same,growth inhibition,[1]; at 3.7 µM,0%
same,growth inhibition,[1]; [16],-8%
same,growth inhibition,[1]; at 11.0 µM,1%
same,growth inhibition,[1]; at 33.0 µM,0%
same,growth inhibition,[1]; [17],-30%
same,growth inhibition,[1]; at 50.0 µM,14.7%
same,growth inhibition,[1]; at 100.0 µM,0%
same,growth inhibition,[2]; at 1.2 µM,-2%
same,growth inhibition,[2]; at 3.7 µM,-1%
same,growth inhibition,[2]; at 11.0 µM,-1%
same,growth inhibition,[2]; at 33.0 µM,-1%
same,growth inhibition,[2]; at 100.0 µM,-1%
same,growth inhibition,[3]; [16],-11%
same,growth inhibition,[3]; [17],-6%
same,growth inhibition,[3]; at 50.0 µM,-1.9%
same,growth inhibition,[4]; at 1.2 µM,-4%
same,growth inhibition,[4]; at 3.7 µM,-3%
same,growth inhibition,[4]; at 11.0 µM,0%
same,growth inhibition,[4]; at 33.0 µM,-4%
same,growth inhibition,[4]; at 100.0 µM,-5%
same,growth inhibition,[5]; [16],-3%
same,growth inhibition,[5]; [17],37%
same,growth inhibition,[5]; at 50.0 µM,34.4%
same,growth inhibition,[6]; at 1.2 µM,-2%
same,growth inhibition,[6]; at 3.7 µM,-3%
same,growth inhibition,[6]; [16],8%
same,growth inhibition,[6]; at 11.0 µM,-1%
same,growth inhibition,[6]; at 33.0 µM,-1%
same,growth inhibition,[6]; [17],78% (active)
same,growth inhibition,[6]; at 50.0 µM,-0.3%
same,growth inhibition,[6]; at 100.0 µM,-4%
same,growth inhibition,[7]; at 1.2 µM,-2%
same,growth inhibition,[7]; at 3.7 µM,-2%
same,growth inhibition,[7]; at 11.0 µM,-2%
same,growth inhibition,[7]; at 33.0 µM,-2%
same,growth inhibition,[7]; at 100.0 µM,-1%
same,growth inhibition,[8]; at 1.2 µM,-2%
same,growth inhibition,[8]; at 3.7 µM,-4%
same,growth inhibition,[8]; at 11.0 µM,-2%
same,growth inhibition,[8]; at 33.0 µM,-4%
same,growth inhibition,[8]; at 100.0 µM,-2%
same,growth inhibition,[9]; at 1.2 µM,0%
same,growth inhibition,[9]; at 3.7 µM,1%
same,growth inhibition,[9]; at 11.0 µM,2%
same,growth inhibition,[9]; at 33.0 µM,0%
same,growth inhibition,[9]; at 100.0 µM,1%
same,growth inhibition,[10]; [16],-21%
same,growth inhibition,[10]; [17],-15%
same,growth inhibition,[10]; at 50.0 µM,-4.65%
same,growth inhibition,[11]; at 1.2 µM,-1%
same,growth inhibition,[11]; at 3.7 µM,-1%
same,growth inhibition,[11]; at 11.0 µM,-8%
same,growth inhibition,[11]; at 33.0 µM,1%
same,growth inhibition,[11]; at 100.0 µM,-1%

# — PubChem BioAssay (NCI)
